These results are taken from the OligoGym collection.
Note: reference of the scale not given here.

This assay concerns the target FLG. Nature of the assay: pooled miR-30 sensor sort-seq; sequence = guide strand. The note with it: shRNA.
TTCAGAACTAGATTCATGCCTT had a sensor-assay potency score (higher = more potent) of 0.702.

TTTCTTCTAATAGACTATCAGT returned a sensor-assay potency score (higher = more potent) of -0.739.

Sequence TTTGTCTGCTGACACTTCTGGA came in with a sensor-assay potency score (higher = more potent) of -0.531.

TATGAGTAGGTGAATATCCTTT returned a sensor-assay potency score (higher = more potent) of -0.066.

Sequence TAGACTCATAATATGCTTGAGC gave a sensor-assay potency score (higher = more potent) of -0.577.

For the sequence TTGTTCTGCTTGCACTTCTGGA, the sensor-assay potency score (higher = more potent) is -0.702.

In turn, TAATCTGCACTACCATAGCTGC came in with a sensor-assay potency score (higher = more potent) of -1.29.

On to TAATCTAGTATTTTCAGTCTTG, for which the sensor-assay potency score (higher = more potent) worked out at 0.133.

For the sequence ATTGTAACTAACACTTCCGTGC, the sensor-assay potency score (higher = more potent) was 0.359.

In the case of TTTTGAGTCATTCTTCCTGTAT, the sensor-assay potency score (higher = more potent) was -0.417.

With TTCTAATAGACTATCAGTGGTG, the sensor-assay potency score (higher = more potent) was -0.268.

Consider TTTCTCTGCTTGCACTTCTGGA, for which the sensor-assay potency score (higher = more potent) was -0.359.

In turn, TAGAGTCTGACTGTACAGGTGA yielded a sensor-assay potency score (higher = more potent) of 0.79.

Consider TTTTTTTGAATATTGCTTGAAA, for which the sensor-assay potency score (higher = more potent) is -0.0278.

TTGTCTGCTTGCACTTCTGGAT: the sensor-assay potency score (higher = more potent) was -0.517.

As to TCTATTGTTTCTTCTTTCCAGA, the sensor-assay potency score (higher = more potent) was -0.556.

Turning to TTTGTCTGCTTGCACTTCTGGA, the sensor-assay potency score (higher = more potent) was -0.568.

TTGTCTGCTGACACTTCTGGAT: the sensor-assay potency score (higher = more potent) is -0.488.

The sequence TTTCATAATCATATACTCCTTC yielded a sensor-assay potency score (higher = more potent) of 0.805.

For TTTATCATGATGACTGTGCTTT, the sensor-assay potency score (higher = more potent) was determined as 0.582.

Take TAGAATGGCCACATAAACCTGG: the sensor-assay potency score (higher = more potent) stood at 0.301.
